Screening results: PubChem BioAssay, Broad Institute
TRPM1 prom inh: MITF TRPM1 promoter inhibition in SK-MEL-5 cells; SK-MEL-5 TRPM1 promoter luciferase, 24 h; inhibition, % at 12.5 µM; hit rate 0.83% among 330,000;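 active means mean inhibition across replicates of 60% or more, whatever share of single replicates reaches that level; inconclusive means some that reach 60%, reason not given; inactive means mean inhibition across replicates below 60%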
EBV LMP1 NFkB: reduces LMP1-driven NF-kappaB luciferase signal; LMP1-induced NF-kappaB luciferase reporter cells, luminescence; inhibition, % at 12.5 µM; hit rate 0.69% among 350,000; AID 504558; in the data active means inhibition above about 41%; inconclusive means no clear call, values can overlap the other calls
MITF TRPM1 HTS: activators of MITF-driven TRPM1 promoter activity in SK-MEL-5 cells. activation, % at 12.5 µM. SK-MEL-5 TRPM1-promoter luciferase, 24 h; % of positive control, neutral wells = 0. AID 588334. hit rate 0.75% among 300,000;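 active means mean activation of at least 80% with every replicate also reaching 80%; inconclusive means mean reaches 80% but some replicate falls short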
C2C12 statin: protects C2C12 myotubes from simvastatin toxicity; ATP luminescence, 48 h; scaled: DMSO 0, geranylgeraniol control 100; hit rate 0.78% among 330,000; rescue of ATP level, % at 7.49 µM;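 active means mean ATP rescue above about 67%, or every replicate alone reaching that limit, limit read from the data, passing the limit was not always enough; inconclusive means no clear call, values can overlap the other calls; inactive means mean under the limit and some replicate under it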;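 further: myotubes were challenged with 10 µM simvastatin during compound exposure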
Wnt bcat act: activates Wnt/beta-catenin signaling in a reporter cell assay; activator, plate reader; activation, % at 9.35 µM; hit rate 1.2% among 300,000; AID 743398; in the data active means activation above about 30%, passing the limit was not always enough; inconclusive means no clear call, values can overlap the other calls
esBAF inh: SWI/SNF esBAF complex inhibition | hit rate 2% among 350,000 | mouse ES cells, Bmi1-luciferase knock-in reporter, 24 h; 100% = twice the neutral-well signal | reporter increase, % at 12.5 µM | AID 602393; in the data active means activation above about 40%; inconclusive means no clear call, values can overlap the other calls;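 further: a rise in the Bmi1 reporter signal indicates esBAF inhibition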
Large screens that a line does not name were inactive. An excerpt weighted towards active compounds, which were near 4% of everything screened.

Cc1cc(C(=O)CN2C(=O)c3ccccc3C2=O)c(C)n1C1CC1	none (no result: Wnt bcat act)
c1ccc2c(c1)Nc1cc3ccccc3cc1S2	Wnt bcat act 38 (no result: MITF TRPM1 HTS, C2C12 statin, esBAF inh)
CC1CCN(C(=O)COC(=O)c2c[nH]c3ccccc23)CC1	esBAF inh 57.0
COc1ccc(C(=O)CC(=O)c2ccccc2O)cc1OC	esBAF inh 57
Cc1nc(C(F)(F)F)ccc1C(=O)N1CCCCCC1(C)C(=O)NCC(C)C (stereo not given)	none (no result: TRPM1 prom inh, EBV LMP1 NFkB, MITF TRPM1 HTS)
Cc1ccc(NC(=O)CNC(=O)c2ccco2)cc1	esBAF inh 42
CN(C(=O)c1cccc(NC(=O)Cc2ccc(NC(=O)C3CCCN(C(=O)CCc4ccccc4)C3)cc2)c1)C1CCC1 (stereo not given)	TRPM1 prom inh 62
CC1(c2ccc(NC(=O)c3ccccc3F)cc2)CC1(Cl)Cl (stereo not given)	esBAF inh 63 (no result: TRPM1 prom inh, MITF TRPM1 HTS)
Cc1ccc(NC(=O)c2c(O)c3ccccc3n(C)c2=O)nc1	esBAF inh 48 (no result: MITF TRPM1 HTS, Wnt bcat act)
CC(C)(C)NC(=O)/C=C/c1ccc(C(F)(F)F)cc1	Wnt bcat act 76.9 (no result: C2C12 statin, esBAF inh)
Cc1ccc(OCc2cc(C(=O)NCC3COCCO3)no2)cc1C (stereo not given)	none (no result: C2C12 statin, esBAF inh)
O=C(COc1ccccc1F)Nc1ccc2c(c1)CCC2	Wnt bcat act 43 (no result: TRPM1 prom inh, MITF TRPM1 HTS)
O=C(CCC(=O)Nc1ccc(Br)cc1)N/N=C/c1ccccc1O	none
O=C(NCCc1ccccc1)c1cccc(NC(=O)C2CCCC2)c1	esBAF inh 48
Cc1ccccc1C(=O)Nc1ccc(Br)cn1	MITF TRPM1 HTS 96, esBAF inh inconclusive (no result: Wnt bcat act)
COc1ccc(N(C(=O)c2ccncc2)S(=O)(=O)c2ccc(OC)c(OC)c2)cc1	none
COc1cccc(NC(=O)c2ccc3snnc3c2)c1	none (no result: C2C12 statin, Wnt bcat act, esBAF inh)
CC(=O)Nc1ccc(-c2csc(Nc3ncccn3)n2)cc1	Wnt bcat act 33.2
Cc1ccc(S(=O)(=O)Nc2ccc3nc(C)sc3c2)cc1	none (no result: C2C12 statin, Wnt bcat act, esBAF inh)
Cc1oc(-c2cccc(Cl)c2)nc1CN1CCC(C(=O)NCCCN2CC(C)CC(C)C2)CC1 (stereo not given)	TRPM1 prom inh 96 (no result: Wnt bcat act)
O=[N+]([O-])c1c(NCCCO)cc(Sc2nc3ccccc3s2)c2nonc12	TRPM1 prom inh 70 (no result: Wnt bcat act)
CCC(c1nnnn1Cc1ccccc1)N1CCN(C/C=C/c2ccccc2)CC1 (stereo not given)	none (no result: TRPM1 prom inh, EBV LMP1 NFkB, MITF TRPM1 HTS)
COc1ccc(-c2cc3nc(C)n(N)c(=O)c3s2)cc1	TRPM1 prom inh 78.8, EBV LMP1 NFkB 76.2 (no result: MITF TRPM1 HTS, C2C12 statin, esBAF inh)
C[N+](C)(C)CCN(Cc1ccc(Cl)cc1)c1ccccn1	none (no result: MITF TRPM1 HTS)
CC(=O)OCC(=O)c1c[nH]c2ccccc12	none (no result: TRPM1 prom inh, MITF TRPM1 HTS)
CC(C)NC(=O)N1[C@H](C#N)[C@H](c2ccc(-c3ccc(F)cc3)cc2)[C@@H]1CO	none (no result: TRPM1 prom inh, EBV LMP1 NFkB, MITF TRPM1 HTS, Wnt bcat act)
Fc1ccccc1OCCCN1CCOCC1	C2C12 statin 169 (no result: Wnt bcat act)
O=C(NCc1ccccc1)c1ccc(NC(=O)C2CC2)cc1	none
CCS(=O)(=O)Nc1ccc2c(c1)C(=O)N(C)C[C@H](OC)[C@H](C)CN(C(=O)NC(C)C)[C@H](C)CO2	none (no result: TRPM1 prom inh, EBV LMP1 NFkB, MITF TRPM1 HTS, Wnt bcat act)
O=C(O)C/C(=C\c1cc(Br)cs1)c1nc2ccccc2o1	esBAF inh 83
Fc1ccc2cnc(-c3ccccc3)c(-c3cc(C(F)(F)F)cc(C(F)(F)F)c3)c2c1	none
CCN(CC)c1ccc(/C=N/NC(=O)OC(C)(C)C)cc1	Wnt bcat act 59, esBAF inh 70
CCC(=O)c1ccc(OCc2ccccc2)c(OC)c1	MITF TRPM1 HTS 101, esBAF inh 95 (no result: Wnt bcat act)
COC(=O)c1ccsc1NC(=O)CSc1nnnn1-c1ccccc1SC	none
Cc1ccc(CNC(=O)COC(=O)CN2C(=O)C3CC=CCC3C2=O)cc1 (stereo not given)	none
CC(=O)c1cccc(NC(=O)/C=C/c2ccc([N+](=O)[O-])s2)c1	TRPM1 prom inh 92 (no result: C2C12 statin, esBAF inh)
O=C(Cc1cccc(NC(=O)C2CCN(C(=O)CCc3ccccc3)CC2)c1)Nc1cccc(C(=O)N2CCOCC2)c1	none
NC(=S)NN=Cc1nccc2c(N)cccc12	EBV LMP1 NFkB 76 (no result: TRPM1 prom inh, MITF TRPM1 HTS)
O=C1C2C3c4ccccc4C(c4ccccc43)C2c2nc3ccccc3n21 (stereo not given)	C2C12 statin 115
CN(CC(=O)Nc1ccc(F)cc1)C(=O)COC(=O)c1ccccc1	none
COc1cc2cnc(-c3ccccc3F)cc2cc1OC	none
Oc1cccc(N2CCN(c3cccc(O)c3)CC2)c1	none (no result: TRPM1 prom inh, EBV LMP1 NFkB, MITF TRPM1 HTS, C2C12 statin, esBAF inh)
COc1ccc(C(=O)Nc2nc3ccc(OC)cc3s2)cc1	none (no result: MITF TRPM1 HTS)
O=[N+]([O-])c1ccc(N=Nc2c(O)[nH]c3ccc(F)cc23)cc1	esBAF inh 73
O=C(CCc1c[nH]c2ccccc12)N1CCCC1	none
O=C(C[n+]1ccc(C(=O)N/N=C/c2ccc(OCc3ccccc3)cc2)cc1)c1ccccc1	MITF TRPM1 HTS 134.2
CN(C(=O)c1cccc(C#N)c1)c1nnc(-c2ccncc2)s1	none (no result: C2C12 statin, Wnt bcat act, esBAF inh)
Oc1ccccc1C=NN=C1c2ccccc2-c2ccccc21	Wnt bcat act inconclusive (no result: C2C12 statin, esBAF inh)
O=c1cc(CN2CCOCC2)nc(C2CC2)[nH]1	C2C12 statin inconclusive
Cc1cccc(-n2cnc3cc(C(=O)N4CCCCC4)ccc32)c1	esBAF inh 44 (no result: C2C12 statin)
CC(=O)NC(=S)Nc1ccc(NC(=O)c2cccs2)cc1	none (no result: C2C12 statin, Wnt bcat act, esBAF inh)
c1ccc(Cn2ccnc2-c2ccco2)cc1	esBAF inh 56
O=C(NC1c2ccccc2-c2ccccc21)c1ccco1	C2C12 statin 120
COc1ccc2cc3cc(C(=O)NCCc4ccc(OC)c(OC)c4)oc3nc2c1	TRPM1 prom inh 65
CCOC(=O)Cc1c(C)nc2c(-c3cccc(Br)c3)cnn2c1C	none (no result: C2C12 statin, esBAF inh)
COc1cc(/C=N/Nc2snc(SC)c2C#N)ccc1O	esBAF inh 60 (no result: Wnt bcat act)
CCOc1ccc(-c2nnc(SCC(=O)Nc3ccc4c(c3)c3ccccc3n4CC)n2N)cc1	TRPM1 prom inh 78
O=C1CC(/C=C/c2ccncc2)=Nc2ccccc2N1	esBAF inh 88
CC(=O)c1cnc2c(C(=O)O)cnn2c1C	none
COc1ccc(-c2nc(-c3cccs3)no2)cc1	EBV LMP1 NFkB 47.8 (no result: C2C12 statin, esBAF inh)
COc1ccc(-c2nc(NC(=O)c3ccco3)sc2C)cc1	esBAF inh 65 (no result: TRPM1 prom inh, MITF TRPM1 HTS)
CC(C)C(=O)Nc1ccc(C(=O)NC2CCSC2=O)cc1 (stereo not given)	none (no result: Wnt bcat act)
Cc1cc(C(=O)CCl)c(C)n1CCc1ccc(Cl)cc1	TRPM1 prom inh 78
Cc1ccc(C(=O)Nc2ccc3nc(C)sc3c2)o1	esBAF inh inconclusive (no result: TRPM1 prom inh, MITF TRPM1 HTS)
C[C@@H](NC(=O)C[C@@H]1CC[C@@H]2[C@H](COC[C@H](O)CN2C(=O)Nc2ccccc2)O1)c1ccccc1	none (no result: TRPM1 prom inh, EBV LMP1 NFkB, MITF TRPM1 HTS, Wnt bcat act)
